The values that follow come from PubChem BioAssay (EPA / NIEHS).

Conditions in all cases: mRNA level, 48 h; actives raise or lower the signal
Read-out in experiment [1]: Fatty acid synthase (Homo sapiens) (UniProt P49327)
Put plainly: LTEA_HepaRG_FASN: Life Technologies and Expression Analysis (LTEA) Assay for Fatty Acid Synthase (FASN) using HepaRG (AID 2283448). In outline:
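Differentiated HepaRG cells in serum-free induction medium exposed 48 h in duplicate to eight half-log concentrations, top 100 uM, 0.5% DMSO. FASN mRNA by qRT-PCR normalised to ACTB, GAPDH, POLR2A; bidirectional fit versus DMSO.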

Read-out in experiment [2]: Cyclin D2 (CCND2), CCND2 (gene 894)
Put plainly: LTEA_HepaRG_CCND2: Life Technologies and Expression Analysis (LTEA) Assay for Cyclin D2 (CCND2) using HepaRG (AID 2283449).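 Further: CCND2 transcript measured by TaqMan qRT-PCR and normalised to three housekeeping genes.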 An outline of the steps:
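Chemicals in 0.5% DMSO, eight half-log concentrations from 100 uM top, were applied in duplicate for 48 h to human HepaRG cells in serum-free induction medium. CCND2 mRNA by TaqMan qRT-PCR, normalised to ACTB/GAPDH/POLR2A; bidirectional fit versus DMSO.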

Read-out in experiment [3]: Cyclin D1 (CCND1), CCND1 (gene 595)
As to the kind of experiment: LTEA_HepaRG_CCND1: Life Technologies and Expression Analysis (LTEA) Assay for Cyclin D1 (CCND1) using HepaRG (AID 2283451).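 On AC50: TaqMan qRT-PCR transcript level normalised to ACTB GAPDH and POLR2A housekeeping genes.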 An outline of the steps:
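qRT-PCR (Fluidigm 96.96 array) read-out of transcript level, housekeeping-normalized (ACTB/GAPDH/POLR2A). HepaRG cells, 48 h chemical exposure, 8-point half-log series from 100 uM, 0.5% DMSO vehicle; gain or loss relative to DMSO baseline.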

Read-out in experiment [4]: flavin-containing dimethylaniline monooxygenases 3 (FMO3), FMO3 (gene 2328)
As to the kind of experiment: LTEA_HepaRG_FMO3: Life Technologies and Expression Analysis (LTEA) Assay for flavin-containing dimethylaniline monooxygenases 3 (FMO3) using HepaRG (AID 2283453). An outline of the steps: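 Differentiated HepaRG cells in serum-free induction medium, exposed 48 h in duplicate to 8 half-log concentrations up to 100 uM in 0.5% DMSO. FMO3 mRNA by qRT-PCR, normalized to ACTB, GAPDH, POLR2A; bidirectional fit vs DMSO.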

Read-out in experiment [5]: Cytochrome P450 (CYP1A1), CYP1A1 (gene 1543)
As to the kind of experiment: LTEA_HepaRG_CYP1A1: Life Technologies and Expression Analysis (LTEA) Assay for Cytochrome P450 (CYP1A1) using HepaRG (AID 2283454). An outline of the steps: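 qRT-PCR read-out: CYP1A1 transcript normalized to three housekeeping genes, fitted bidirectionally against 0.5% DMSO vehicle baseline. Human HepaRG cells, 48 h chemical exposure, 8-point half-log series topping at 100 uM.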

Read-out in experiment [6]: CFLAR gene, CFLAR (gene 8837)
As to the kind of experiment: LTEA_HepaRG_CFLAR: Life Technologies and Expression Analysis (LTEA) Assay for CFLAR gene using HepaRG (AID 2283455). In outline:
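Differentiated HepaRG cells in serum-free induction medium were exposed 48 h in duplicate to eight half-log concentrations up to 100 uM in 0.5% DMSO; mRNA measured by TaqMan qRT-PCR, normalized to ACTB, GAPDH, POLR2A; bidirectional fitting versus DMSO.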

Read-out in experiment [7]: Forkhead box O1 (FOXO1), FOXO1 (gene 2308)
As to the kind of experiment: LTEA_HepaRG_FOXO1: Life Technologies and Expression Analysis (LTEA) Assay for Forkhead box O1 (FOXO1) using HepaRG (AID 2283456). In outline: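 Differentiated HepaRG cells, in serum-free induction medium with 0.5% DMSO, exposed 48 h in duplicate to 8-point half-log series from 100 uM. FOXO1 mRNA measured by TaqMan qRT-PCR, normalized to ACTB, GAPDH, POLR2A; bidirectional fit versus DMSO.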

Read-out in experiment [8]: growth arrest and DNA damage 45 (GADD45A), GADD45A (gene 1647)
Put plainly: LTEA_HepaRG_GADD45A: Life Technologies and Expression Analysis (LTEA) Assay for growth arrest and DNA damage 45 (GADD45A) using HepaRG (AID 2283458). In outline:
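Differentiated HepaRG cells exposed 48 h in serum-free induction medium to 8 concentrations, top 100 uM in half-log steps, 0.5% DMSO. GADD45A mRNA quantified by qRT-PCR, normalized to ACTB, GAPDH and POLR2A; bidirectional fit versus DMSO.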

Read-out in experiment [9]: Forkhead box O3 (FOXO3), FOXO3 (gene 2309)
As to the kind of experiment: LTEA_HepaRG_FOXO3: Life Technologies and Expression Analysis (LTEA) Assay for Forkhead box O3 (FOXO3) using HepaRG (AID 2283459). An outline of the steps:
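Differentiated human HepaRG cells, 48 h post-plating, exposed in duplicate for 48 h in serum-free induction medium; 8-point half-log series from 100 uM in 0.5% DMSO. FOXO3 mRNA by TaqMan qRT-PCR, normalized to ACTB/GAPDH/POLR2A; bidirectional fit versus DMSO.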

Read-out in experiment [10]: catalase (CAT), CAT (gene 847)
As to the kind of experiment: LTEA_HepaRG_CAT: Life Technologies and Expression Analysis (LTEA) Assay for catalase (CAT) using HepaRG (AID 2283452). In outline: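 HepaRG cells in serum-free induction medium, 0.5% DMSO vehicle, exposed 48 h in duplicate over 8 half-log concentrations from 100 uM. CAT mRNA measured by qRT-PCR, normalized to ACTB, GAPDH, POLR2A; bidirectional fit versus DMSO.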

Read-out in experiment [11]: Tumor necrosis factor receptor superfamily member 6 (Homo sapiens) (UniProt P25445)
As to the kind of experiment: LTEA_HepaRG_FAS: Life Technologies and Expression Analysis (LTEA) Assay for Fas cell surface death receptor (FAS) using HepaRG (AID 2283447). An outline of the steps: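 Differentiated HepaRG cells in serum-free induction medium were exposed 48 h to 8 half-log concentrations up to 100 uM in 0.5% DMSO, in duplicate. FAS mRNA was measured by qRT-PCR normalised to ACTB, GAPDH and POLR2A; bidirectional fit versus DMSO.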

Read-out in experiment [12]: Cyclin Dependent Kinase Inhibitor 1A (CDKN1A), CDKN1A (gene 1026)
As to the kind of experiment: LTEA_HepaRG_CDKN1A: Life Technologies and Expression Analysis (LTEA) Assay for Cyclin Dependent Kinase Inhibitor 1A (CDKN1A) using HepaRG (AID 2283450). In outline: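 HepaRG, 48 h dosing, 8-pt half-log series from 100 uM top, 0.5% DMSO vehicle, duplicates. Readout: TaqMan qRT-PCR of CDKN1A transcript, housekeeping-normalized (ACTB, GAPDH, POLR2A). Up/down curve fit relative to DMSO.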

As a reminder, the AC50 is the midpoint of the concentration-response curve, whichever way the signal moves.

Activity calls are given as the source filed them. How the source made its calls: active means hit-call score of the fitted dose curve at least 0.9, where 1 is the maximum; inactive means score below 0.9.

Chain of Fatty acid synthase (Homo sapiens) (P49327 whole entry, looked up): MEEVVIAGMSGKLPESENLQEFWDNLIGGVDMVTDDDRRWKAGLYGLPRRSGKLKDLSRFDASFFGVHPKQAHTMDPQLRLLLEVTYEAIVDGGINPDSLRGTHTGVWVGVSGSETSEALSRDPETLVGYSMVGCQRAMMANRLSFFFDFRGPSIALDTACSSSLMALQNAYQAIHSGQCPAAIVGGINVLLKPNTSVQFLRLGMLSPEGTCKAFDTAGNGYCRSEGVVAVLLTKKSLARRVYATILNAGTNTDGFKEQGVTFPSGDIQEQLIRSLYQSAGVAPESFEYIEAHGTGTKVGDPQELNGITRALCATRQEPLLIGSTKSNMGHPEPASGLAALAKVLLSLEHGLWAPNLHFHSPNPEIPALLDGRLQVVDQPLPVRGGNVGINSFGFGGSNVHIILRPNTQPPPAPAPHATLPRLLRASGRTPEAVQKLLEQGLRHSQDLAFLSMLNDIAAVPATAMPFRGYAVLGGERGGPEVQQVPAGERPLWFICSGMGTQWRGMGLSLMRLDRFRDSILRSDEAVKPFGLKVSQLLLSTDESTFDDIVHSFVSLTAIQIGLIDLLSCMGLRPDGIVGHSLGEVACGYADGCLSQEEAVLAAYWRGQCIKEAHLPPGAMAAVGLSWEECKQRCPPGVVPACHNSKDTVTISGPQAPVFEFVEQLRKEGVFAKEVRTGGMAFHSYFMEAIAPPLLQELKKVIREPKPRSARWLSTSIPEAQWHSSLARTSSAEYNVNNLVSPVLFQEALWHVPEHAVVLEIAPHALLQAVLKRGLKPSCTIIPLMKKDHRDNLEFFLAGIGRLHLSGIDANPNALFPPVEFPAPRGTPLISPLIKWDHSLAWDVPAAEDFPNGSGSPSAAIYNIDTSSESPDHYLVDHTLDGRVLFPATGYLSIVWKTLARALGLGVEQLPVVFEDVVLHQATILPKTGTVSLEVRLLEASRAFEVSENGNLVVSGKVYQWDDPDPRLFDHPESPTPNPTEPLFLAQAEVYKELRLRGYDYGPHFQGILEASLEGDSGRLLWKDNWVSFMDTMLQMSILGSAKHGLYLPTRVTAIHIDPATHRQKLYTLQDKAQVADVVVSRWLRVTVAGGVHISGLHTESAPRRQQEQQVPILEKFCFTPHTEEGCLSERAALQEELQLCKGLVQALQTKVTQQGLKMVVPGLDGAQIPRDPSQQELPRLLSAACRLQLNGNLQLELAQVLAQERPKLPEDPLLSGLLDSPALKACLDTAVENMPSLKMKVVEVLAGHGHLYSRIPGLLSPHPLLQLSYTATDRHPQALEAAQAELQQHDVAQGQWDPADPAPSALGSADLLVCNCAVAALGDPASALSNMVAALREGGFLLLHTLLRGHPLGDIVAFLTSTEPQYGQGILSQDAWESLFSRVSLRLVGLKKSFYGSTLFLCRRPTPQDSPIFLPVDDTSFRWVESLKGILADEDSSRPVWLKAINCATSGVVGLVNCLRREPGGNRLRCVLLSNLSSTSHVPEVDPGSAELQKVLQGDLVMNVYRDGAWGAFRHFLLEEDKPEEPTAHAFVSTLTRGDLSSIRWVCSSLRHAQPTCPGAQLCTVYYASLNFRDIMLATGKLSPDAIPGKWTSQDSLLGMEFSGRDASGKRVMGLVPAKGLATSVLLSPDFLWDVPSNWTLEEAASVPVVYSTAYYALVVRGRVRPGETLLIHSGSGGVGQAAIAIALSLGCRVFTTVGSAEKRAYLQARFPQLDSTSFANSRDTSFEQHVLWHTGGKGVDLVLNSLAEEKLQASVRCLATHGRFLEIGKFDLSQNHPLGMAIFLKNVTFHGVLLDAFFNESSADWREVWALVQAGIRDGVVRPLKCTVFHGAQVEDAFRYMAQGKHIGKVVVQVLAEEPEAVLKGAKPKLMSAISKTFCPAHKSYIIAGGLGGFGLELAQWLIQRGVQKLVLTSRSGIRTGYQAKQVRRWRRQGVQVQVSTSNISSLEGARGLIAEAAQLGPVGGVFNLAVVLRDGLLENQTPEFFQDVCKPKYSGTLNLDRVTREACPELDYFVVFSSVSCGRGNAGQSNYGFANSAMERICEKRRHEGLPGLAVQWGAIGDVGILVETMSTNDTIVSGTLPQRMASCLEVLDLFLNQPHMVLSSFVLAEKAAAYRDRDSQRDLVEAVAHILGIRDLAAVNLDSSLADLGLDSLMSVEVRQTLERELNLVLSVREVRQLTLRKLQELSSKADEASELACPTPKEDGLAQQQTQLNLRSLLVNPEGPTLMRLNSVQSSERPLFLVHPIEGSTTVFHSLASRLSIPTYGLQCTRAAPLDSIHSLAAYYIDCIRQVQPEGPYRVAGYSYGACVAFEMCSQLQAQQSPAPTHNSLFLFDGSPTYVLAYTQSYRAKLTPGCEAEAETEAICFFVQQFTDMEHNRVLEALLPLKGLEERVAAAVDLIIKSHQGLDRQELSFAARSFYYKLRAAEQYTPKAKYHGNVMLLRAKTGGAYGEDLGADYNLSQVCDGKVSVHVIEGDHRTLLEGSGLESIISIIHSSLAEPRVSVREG

As to `CC1(C)C(C(=O)OC(C#N)c2cccc(Oc3ccccc3)c2)C1(C)C` (stereo not given), the result in experiment [1], in experiment [2], in experiment [3], in experiment [4], in experiment [6] and in experiment [7] was inactive. For the same compound, the call in [8] and in [9] was inactive. For the same compound, the AC50 in experiment [5] is 50 µM (active).

For `CCOc1nc(F)cc2nc(S(=O)(=O)Nc3c(Cl)cccc3Cl)nn12`, the outcome in [1], in experiment [2], in [3], in experiment [10], in [4] and in [5] was inactive. Further, the compound was classed as inactive in experiment [6], in experiment [7], in experiment [8] and in experiment [9].

For the compound `CCOP(=O)(OCC)Oc1nc(Cl)c(Cl)cc1Cl`, the compound was called inactive in experiment [11], in experiment [2], in [6], in experiment [7], in [8] and in experiment [9]. Also, the AC50 was 60.2 µM (active) in [1], 80.7 µM (active) in [3], 79.3 µM (active) in experiment [4] and 73.5 µM (active) in experiment [5].

On to `COP(=O)(OC)O/C(C)=C/C(=O)N(C)C`, for which the result in experiment [1], in experiment [2], in experiment [3], in experiment [4], in [5] and in experiment [6] was inactive. In addition, the compound was classed as inactive in experiment [7], in experiment [8] and in [9].

Turning to `C=CCOC(=O)C(C)(C)OC(=O)c1cc(-n2c(=O)cc(C(F)(F)F)n(C)c2=O)ccc1Cl`, the compound was classed as inactive in experiment [1], in experiment [2], in experiment [12], in experiment [3], in [10] and in [4]. For the same compound, the call in experiment [5], in [6], in [7], in experiment [8] and in experiment [9] was inactive.

Turning to `CCCCOCN(C(=O)CCl)c1c(CC)cccc1CC`, the compound was classed as inactive in experiment [11], in experiment [1], in experiment [2], in experiment [12], in experiment [3] and in experiment [10]. Also, the outcome in experiment [4], in experiment [6], in [7], in experiment [8] and in [9] was inactive. For the same compound, the AC50 in experiment [5] was 74 µM (active).

Turning to `Cc1cnc(C2=NC(C)(C(C)C)C(=O)N2)c(C(=O)O)c1` (stereo not given), the call in experiment [11], in experiment [1], in [2], in experiment [3], in experiment [4] and in experiment [6] was inactive. For the same compound, the compound was classed as inactive in experiment [7], in [8] and in [9]. For the same compound, the AC50 in [5] is 71.2 µM (active).

On to `CCCCC(O)(Cn1cncn1)c1ccc(Cl)cc1Cl` (stereo not given), for which the AC50 in [1] was 85.7 µM (active); in experiment [3], 57.7 µM (active); in experiment [4] it was 75.9 µM (active); in experiment [5], 12.9 µM (active); in [6] it was 66.5 µM (active); in experiment [7], 80.2 µM (active). The AC50 in experiment [8] was 89.9 µM (active). The call in [2] and in experiment [9] was inactive.

On to `OC(c1ccc(Cl)cc1)(c1ccc(Cl)cc1)C(Cl)(Cl)Cl`, for which the AC50 was 50 µM (active) in experiment [11]; 34.8 µM (active) in experiment [1]; 71.2 µM (active) in experiment [10]; 11.9 µM (active) in experiment [5]; 79.5 µM (active) in experiment [7]. Further, the outcome in experiment [3], in experiment [6], in experiment [8] and in experiment [9] was inactive.

Take `COc1cc(OC)nc(NC(=O)NS(=O)(=O)c2ncccc2OCC(F)(F)F)n1`: the compound was called inactive in [1], in [3], in experiment [10], in experiment [4], in experiment [6] and in [7]. In addition, the compound was classed as inactive in experiment [9]. In addition, the AC50 in experiment [2] was 0.223 µM (active); in experiment [5] it was 21 µM (active); in experiment [8] it was 50 µM (active).

Consider `COC(=O)c1c(C(F)F)nc(C(F)(F)F)c(C2=NCCS2)c1CC(C)C`, for which the result in experiment [1], in experiment [2], in [12], in [3], in experiment [10] and in experiment [4] was inactive. For the same compound, the compound was classed as inactive in experiment [5], in [6], in [7] and in experiment [9]. Besides, in experiment [8], the AC50 is 0.0299 µM (active).
